The target of one assay is Albumin (Bos taurus) (UniProt P02769). Kind of assay: bovine serum albumin binders on microarray, profiling panel, artefact control for SMM control protein annotation, biochemical, small-molecule microarray, Alexa647 label, 635/667 nm fluorescence (AID 1118).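 Also: score merges 667 nm emission intensity and signal-to-noise per printed compound spot.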 The following applies: BSA-A647 binding, fluorescence 635 nm, higher = more signal.
Assay [1] can be described thus: small-molecule microarray binders of probe aXIP, primary screen, biochemical, NeuroSMM set, 635/667 nm fluorescence (AID 1119).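 Also: probe is the protein aXip251-270 applied at 1 µg/mL to compound-printed slides; binding of probe to printed compounds measured as 667 nm fluorescence plus signal to noise.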 The following applies: higher = more signal, called active from +8 up or from −8 down.
Assay [2] in a line: small-molecule binders of probe aNOTCH3, primary screen, biochemical, small-molecule microarray, 635/667 nm fluorescence (AID 1120).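 Also: probe is a biotin-tagged antibody raised against NOTCH3 rather than NOTCH3 protein; score merges spot fluorescence near 667 nm with spot signal to noise.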 The following applies: higher = more signal.
The nature of assay [3]: small-molecule binders of probe aNOTCH2, primary screen, biochemical, small-molecule microarray, 635/667 nm fluorescence (AID 1121).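 Also: score merges feature fluorescence read at 667 nm with its signal to noise.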 The following applies: higher = more signal.
In assay [4] the target is Carbonic anhydrase 2 (Homo sapiens) (UniProt P00918). Kind of assay: CAII small-molecule binders, profiling panel, biochemical, small-molecule microarray, Alexa647-labelled CAII (AID 1122). The settings on record: CAII-A647 binding fluorescence, higher = more signal.
Assay [5] in a line: COS7 lysate on small-molecule microarray, probe aHis, 635 nm (AID 1123).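 Also: z-score combines 667nm fluorescence intensity with signal-to-noise per printed compound spot.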 The settings on record: COS7 cell lysate, fluorescence, higher = more signal.
Assay [6] is described as follows: compound binding in COS7 lysate, probe aLAP1, primary screen, cell lysate, small-molecule microarray (AID 1124).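 Also: lysate comes from COS7 cells expressing LAP1 and is applied at 0.3 µg/mL; score merges spot fluorescence near 667 nm with signal-to-noise over triplicate slides.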 The settings on record: probe aLAP1, fluorescence, higher = more signal.
The next assay has as its system Sam68 (KHDRBS1). The assay is described as follows: Sam68 small-molecule binders, primary screen, biochemical, small-molecule microarray, 635 nm fluorescence (AID 1125).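 Also: score merges 667 nm channel intensity with signal to noise over triplicate slides.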 The settings on record: small-molecule microarray binding, higher = more signal.
Assay [7] relates to Chordin-like protein 2 (CHRDL2). The assay is described as follows: CHRDL2 small-molecule binders, primary screen, biochemical, small-molecule microarray, 635 nm fluorescence (AID 1126).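 Also: printed compound slides probed with Chrdl2 protein at 4 µg/mL for 1 h at 4 C; score merges 667 nm emission intensity with signal to noise over three replicate slides.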 The following applies: small-molecule microarray binding, fluorescence 635 nm; higher = more signal.
Assay [8] addresses Concanavalin-A (Canavalia ensiformis) (UniProt P02866). The assay is described as follows: ConA small-molecule binders, primary screen, artefact control for SMM control protein annotation, biochemical, small-molecule microarray, Alexa647 label, 635 nm (AID 1127).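 Also: z combines 667 nm emission intensity with signal-to-noise across three replicate slides.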 The following applies: ConA-A647 binding fluorescence, higher = more signal.
The nature of assay [9]: anti-His antibody binders, primary screen, artefact control for SMM control protein annotation, biochemical, small-molecule microarray, 635 nm fluorescence (AID 1128).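 Also: score merges feature fluorescence with signal-to-noise for each printed compound spot.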 The settings on record: anti-His Alexa647 antibody binding, higher = more signal.
Assay [10] has as its system Human papillomavirus type 1a E7 protein (residues 1-88). Kind of assay: HPV1a E7 small-molecule binders, primary screen, biochemical, small-molecule microarray, residues 1-88, 635 nm (AID 1129). The settings on record: small-molecule microarray binding, fluorescence 635 nm; higher = more signal.
Assay [11] has as its target Focal adhesion kinase 1 (Homo sapiens) (UniProt Q05397). The assay is described as follows: small-molecule microarray binders of FAK, primary screen, biochemical, 635/667 nm fluorescence, BSA, DTT (AID 1130).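 Also: composite of spot emission at 667 nm and signal to noise over triplicate slides.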 The settings on record: PTK2 binding, 635 nm fluorescence, higher = more signal.
In assay [12] the test system is Fibrinogen (Alexa647-labelled). Kind of assay: fibrinogen binders on compound microarrays, profiling panel, artefact control for SMM control-protein annotation, biochemical, small-molecule microarray, 635/667 nm fluorescence (AID 1131).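 Also: z-score merges 667 nm fluorescence with per-spot signal-to-noise over triplicate slides.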 The following applies: fibrinogen-A647 binding fluorescence, higher = more signal.
The target in assay [13] is Follistatin (Homo sapiens) (UniProt P19883). The assay is described as follows: follistatin binders on small-molecule microarrays, primary screen, biochemical, small-molecule microarray, 635/667 nm fluorescence (AID 1132). The settings on record: FST binding, 635 nm fluorescence, higher = more signal.
Sequence of Follistatin (Homo sapiens) (P19883 whole entry, looked up): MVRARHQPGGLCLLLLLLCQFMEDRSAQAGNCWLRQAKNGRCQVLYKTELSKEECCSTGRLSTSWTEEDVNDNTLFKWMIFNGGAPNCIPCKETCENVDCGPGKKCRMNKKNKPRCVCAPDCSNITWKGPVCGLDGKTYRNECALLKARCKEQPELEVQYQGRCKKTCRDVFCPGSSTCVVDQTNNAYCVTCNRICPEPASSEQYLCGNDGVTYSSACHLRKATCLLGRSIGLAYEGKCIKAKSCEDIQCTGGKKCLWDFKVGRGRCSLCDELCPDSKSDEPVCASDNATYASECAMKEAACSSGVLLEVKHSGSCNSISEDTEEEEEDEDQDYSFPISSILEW
Assay [14] has as its target Fibroblast growth factor 2 (Homo sapiens) (UniProt P09038). Kind of assay: FGF2 binders on small-molecule microarrays, primary screen, biochemical, small-molecule microarray, 635/667 nm fluorescence (AID 1133). The following applies: small-molecule microarray binding, FGF2, fluorescence 635/667; higher = more signal.
The nature of assay [15]: mitochondrial membrane potential change in A549 cells, profiling panel, cell-based, JC-1 fluorescence, basal, 24 h, 100 nL (AID 1138).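 Also: A549 lung adenocarcinoma cells under basal conditions with no added stimulus; test concentration not given here.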 The settings on record: higher = more signal.
In another assay the test system is Lefty1. Kind of assay: Lefty1 binders on small-molecule microarrays, primary screen, biochemical, small-molecule microarray, 635/667 nm fluorescence (AID 1139). The settings on record: small-molecule microarray binding, fluorescence 635/667; higher = more signal.
The test system of assay [16] is wheat germ agglutinin (Triticum aestivum), Alexa647-labelled. The assay is described as follows: wheat germ agglutinin binders on compound microarrays, profiling panel, artefact control for SMM control-protein annotation, biochemical, small-molecule microarray, 635/667 nm fluorescence (AID 1140).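 Also: score merges 667 nm feature emission with signal to noise over triplicate slides.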 The following applies: WGA-A647 binding, 635 nm fluorescence, higher = more signal.

Assay [17] has as its target Luciferin 4-monooxygenase (Photinus pyralis) (UniProt P08659). Kind of assay: firefly luciferase enzyme inhibitors, primary screen, biochemical, luminescence, purified enzyme, 2006 set (AID 1141).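 Also: cell-free assay with purified firefly luciferase at 100 ng per well in PBS; test concentration not given here.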 The settings on record: SteadyGlo luminescence, 30 min, higher = more signal, called active from +8 up or from −8 down.

SMILES strings stand for the structures. Calls of active or inactive are those of the source.

Sequence of Concanavalin-A (Canavalia ensiformis) (P02866 whole entry, looked up): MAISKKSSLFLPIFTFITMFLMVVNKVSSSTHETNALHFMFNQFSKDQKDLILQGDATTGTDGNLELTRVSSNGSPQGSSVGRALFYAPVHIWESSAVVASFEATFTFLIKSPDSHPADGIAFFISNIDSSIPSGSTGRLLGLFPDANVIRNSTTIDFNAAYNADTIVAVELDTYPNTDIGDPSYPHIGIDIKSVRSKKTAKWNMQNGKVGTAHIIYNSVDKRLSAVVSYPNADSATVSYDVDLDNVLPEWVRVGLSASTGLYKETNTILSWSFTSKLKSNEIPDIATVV
Sequence of Fibroblast growth factor 2 (Homo sapiens) (P09038 whole entry, looked up): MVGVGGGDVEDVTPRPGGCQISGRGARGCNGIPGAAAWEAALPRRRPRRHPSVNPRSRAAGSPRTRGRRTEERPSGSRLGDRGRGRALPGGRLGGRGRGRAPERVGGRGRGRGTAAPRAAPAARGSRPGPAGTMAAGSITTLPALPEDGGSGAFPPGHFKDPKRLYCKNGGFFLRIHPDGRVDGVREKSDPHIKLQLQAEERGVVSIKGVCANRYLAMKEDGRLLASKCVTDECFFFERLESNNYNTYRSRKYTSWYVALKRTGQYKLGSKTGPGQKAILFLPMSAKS
Sequence of Focal adhesion kinase 1 (Homo sapiens) (Q05397 whole entry, looked up): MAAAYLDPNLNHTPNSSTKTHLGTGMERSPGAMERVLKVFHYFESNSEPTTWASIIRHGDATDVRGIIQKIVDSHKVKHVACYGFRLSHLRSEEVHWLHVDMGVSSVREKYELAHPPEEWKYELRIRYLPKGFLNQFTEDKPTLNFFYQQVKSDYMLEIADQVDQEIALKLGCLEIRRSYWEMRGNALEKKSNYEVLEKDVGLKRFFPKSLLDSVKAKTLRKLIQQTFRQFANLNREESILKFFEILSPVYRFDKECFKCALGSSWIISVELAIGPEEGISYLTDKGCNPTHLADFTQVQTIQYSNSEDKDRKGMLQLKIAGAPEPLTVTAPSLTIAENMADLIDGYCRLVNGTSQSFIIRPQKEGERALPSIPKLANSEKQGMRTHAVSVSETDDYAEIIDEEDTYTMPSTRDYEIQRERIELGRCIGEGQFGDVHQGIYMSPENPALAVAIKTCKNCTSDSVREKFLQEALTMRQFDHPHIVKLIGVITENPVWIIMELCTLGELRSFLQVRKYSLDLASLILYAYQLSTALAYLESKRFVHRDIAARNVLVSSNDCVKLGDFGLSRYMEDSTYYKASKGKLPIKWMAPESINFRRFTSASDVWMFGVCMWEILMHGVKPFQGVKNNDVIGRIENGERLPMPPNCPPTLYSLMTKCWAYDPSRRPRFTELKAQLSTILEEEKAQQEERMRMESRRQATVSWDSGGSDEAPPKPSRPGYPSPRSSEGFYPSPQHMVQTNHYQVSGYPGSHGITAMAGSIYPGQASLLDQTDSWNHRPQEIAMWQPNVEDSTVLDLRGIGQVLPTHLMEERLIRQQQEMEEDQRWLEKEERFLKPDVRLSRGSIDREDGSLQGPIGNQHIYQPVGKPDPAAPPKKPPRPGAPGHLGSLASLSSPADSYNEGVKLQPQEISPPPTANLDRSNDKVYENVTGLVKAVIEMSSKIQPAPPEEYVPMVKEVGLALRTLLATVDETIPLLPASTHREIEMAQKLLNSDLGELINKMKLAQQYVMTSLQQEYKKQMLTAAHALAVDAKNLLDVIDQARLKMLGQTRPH
Sequence of Albumin (Bos taurus) (P02769 whole entry, looked up): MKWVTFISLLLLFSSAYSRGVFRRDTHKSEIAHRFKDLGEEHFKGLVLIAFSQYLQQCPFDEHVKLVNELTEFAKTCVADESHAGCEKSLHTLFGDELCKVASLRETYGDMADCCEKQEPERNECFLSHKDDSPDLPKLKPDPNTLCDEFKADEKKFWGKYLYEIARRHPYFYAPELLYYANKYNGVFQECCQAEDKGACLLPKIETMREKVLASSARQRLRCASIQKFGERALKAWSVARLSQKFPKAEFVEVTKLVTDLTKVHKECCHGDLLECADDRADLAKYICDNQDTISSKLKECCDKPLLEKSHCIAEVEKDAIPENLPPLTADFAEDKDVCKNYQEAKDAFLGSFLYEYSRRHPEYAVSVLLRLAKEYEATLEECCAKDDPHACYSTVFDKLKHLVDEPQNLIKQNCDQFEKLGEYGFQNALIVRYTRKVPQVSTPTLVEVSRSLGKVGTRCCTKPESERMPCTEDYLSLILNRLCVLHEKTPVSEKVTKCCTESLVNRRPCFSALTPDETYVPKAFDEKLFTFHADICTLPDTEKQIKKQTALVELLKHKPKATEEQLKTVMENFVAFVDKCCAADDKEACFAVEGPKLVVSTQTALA
Sequence of Luciferin 4-monooxygenase (Photinus pyralis) (P08659 whole entry, looked up): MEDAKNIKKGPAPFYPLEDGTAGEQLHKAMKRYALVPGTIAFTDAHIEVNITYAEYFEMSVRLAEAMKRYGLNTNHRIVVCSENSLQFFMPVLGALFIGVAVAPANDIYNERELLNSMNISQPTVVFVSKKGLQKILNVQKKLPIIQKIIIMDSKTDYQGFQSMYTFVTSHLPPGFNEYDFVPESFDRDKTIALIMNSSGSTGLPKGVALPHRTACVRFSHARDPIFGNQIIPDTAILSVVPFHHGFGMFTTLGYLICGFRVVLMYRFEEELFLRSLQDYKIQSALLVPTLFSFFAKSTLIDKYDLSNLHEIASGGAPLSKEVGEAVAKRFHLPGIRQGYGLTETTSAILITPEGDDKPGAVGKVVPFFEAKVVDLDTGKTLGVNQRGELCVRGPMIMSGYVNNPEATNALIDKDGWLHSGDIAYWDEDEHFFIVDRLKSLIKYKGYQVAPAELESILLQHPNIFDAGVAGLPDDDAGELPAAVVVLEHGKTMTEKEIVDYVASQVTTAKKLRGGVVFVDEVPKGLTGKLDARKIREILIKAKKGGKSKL

Consider `C[C@H]1CC[C@@H](C(=O)O)N[C@@H]1c1ccc(C#CCN(C)C)cc1`, for which the composite z-score with Albumin (Bos taurus) was -0.0169; in assay [2], 0.0556; in assay [3] it was -0.149; in [4], 0.37; in assay [5] it was -0.144; in [6], -0.0228. Also, the composite z-score in the assay with Sam68 (KHDRBS1) is -0.331; in assay [7], 0.591; in [8], 0.574; in assay [9], 0.601; in [10], 0.34; in [11], 0.0583. In addition, the composite z-score in assay [12] turned out to be 0.54; in [13] it was 0.682; in [14] it was 0.453; with Lefty1, 0.343; in [16], 0.117. The composite Z-score in assay [1] was 0.26 (inactive). The z-score in assay [15] is 1.04; in assay [17] it was -0.931 (inactive).
As to `O=C1[C@H]2[C@H]3[C@H](O)[C@H](O)CC(=NOCc4ccccc4)[C@@H]3CC[C@H]2C(=O)N1C1CCCCC1`, the composite z-score with Albumin (Bos taurus) is 0.0567; in [2], -0.0903; in assay [3] it was -0.196; in assay [4], 0.539; in [5], 0.737; in assay [6], -0.785. Besides, the composite z-score is 0.357 with Sam68 (KHDRBS1); -0.142 in assay [7]; -0.0593 in assay [8]; 0.157 in assay [9]; -0.0419 in assay [10]; 0.179 in assay [11]. Also, the composite z-score in assay [12] is -0.303; in assay [13], 0.207; in [14] it was -0.45; in the assay on Lefty1, 0.348; in [16], -0.0558. Also, the composite Z-score in [1] was -0.718 (inactive). In addition, the results for the z-score in [15] and in assay [17] were -0.134 and 0.0264 (inactive), respectively.
For `COCCCNC(=O)[C@@]1(CCS(=O)(=O)c2ccccc2)N=C(c2ccc(OCCCO)cc2)O[C@H]1c1ccccc1`, the composite z-score with Albumin (Bos taurus) came to 0.533; in assay [2] it was 0.303; in [3] it was 0.529; in assay [4] it was 0.577; in [5], 3; in [6] it was 1.01. Also, the composite z-score was 1.31 in the assay with Sam68 (KHDRBS1); -0.0021 in assay [7]; 0.261 in assay [8]; 2.98 in assay [9]; 1.25 in [10]; 0.746 in assay [11]. Further, the composite z-score in assay [12] was 0.878; in [13], 0.695; in [14], 0.426; in the assay with Lefty1 it was -0.854; in assay [16], 0.716. Further, the composite Z-score in assay [1] was 0.164 (inactive). The z-score in [15] was 2.39; in assay [17], -1.79 (inactive).
In the case of `CC(C)CN1CCc2nc(-c3ccccc3)c3c(c2CC1)CO[C@@H](C)C3`, the composite z-score with Albumin (Bos taurus) was -0.249; in assay [2] it was 0.154; in [3], -0.16; in [4], -0.143; in [5], -0.258; in [6], -0.673. Besides, the composite z-score in the assay with Sam68 (KHDRBS1) is -0.168; in [7], 0.74; in assay [8] it was 0.0721; in [9], 0.21; in [10], 0.103; in assay [11] it was 0.101. The composite z-score is 0.418 in [12]; 0.587 in assay [13]; 0.478 in assay [14]; 0.435 in the assay on Lefty1; 0.22 in assay [16]. In addition, the composite Z-score in [1] is -0.002 (inactive). The z-score in [15] is 0.186; in assay [17] it was -0.227 (inactive).
Consider `CCOC(=O)NN=C1C[C@@H](O)[C@@H](O)[C@@H]2[C@@H]3C(=O)N(CC)C(=O)[C@@H]3CC[C@@H]12`, for which the composite z-score is 0.338 with Albumin (Bos taurus); -0.0864 in assay [2]; -0.125 in assay [3]; 0.735 in [4]; 0.472 in assay [5]; -0.0313 in assay [6]. The composite z-score turned out to be 0.976 in the assay on Sam68 (KHDRBS1); 0.0151 in [7]; 0.481 in [8]; 0.249 in assay [9]; 0.707 in assay [10]; 0.25 in [11]. Besides, the composite z-score was 0.356 in [12]; 0.314 in assay [13]; -0.0549 in assay [14]; 0.476 with Lefty1; -0.203 in assay [16]. For the same compound, in assay [1], the composite Z-score was 0.112 (inactive). In addition, the z-score in assay [15] is 0.0102; in [17] it was 0.439 (inactive).

The values above are taken from PubChem BioAssay.
